Source: PubChem BioAssay
Jurkat NFkB inh: inhibitors of the PMA/ionomycin-induced NF-kB reporter in Jurkat cells; actives 0.53% (n = 330,000); PMA/ionomycin-induced NF-kB luciferase reporter, luminescence; AID 435003; inhibition, % at 4 µM; in the data active means inhibition above about 50%
Mdm2-MdmX inh: inhibitors of human Mdm2/MdmX interaction; actives 3% (n = 330,000); AID 485346; O15151+Q00987; inhibition, % at 8 µM; SaOS-2 split-luciferase Mdm2/MdmX complementation, luminescence;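 active means inhibition of at least 50% at 8 µM in the primary screen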
Target sequence (O15151 whole entry, looked up): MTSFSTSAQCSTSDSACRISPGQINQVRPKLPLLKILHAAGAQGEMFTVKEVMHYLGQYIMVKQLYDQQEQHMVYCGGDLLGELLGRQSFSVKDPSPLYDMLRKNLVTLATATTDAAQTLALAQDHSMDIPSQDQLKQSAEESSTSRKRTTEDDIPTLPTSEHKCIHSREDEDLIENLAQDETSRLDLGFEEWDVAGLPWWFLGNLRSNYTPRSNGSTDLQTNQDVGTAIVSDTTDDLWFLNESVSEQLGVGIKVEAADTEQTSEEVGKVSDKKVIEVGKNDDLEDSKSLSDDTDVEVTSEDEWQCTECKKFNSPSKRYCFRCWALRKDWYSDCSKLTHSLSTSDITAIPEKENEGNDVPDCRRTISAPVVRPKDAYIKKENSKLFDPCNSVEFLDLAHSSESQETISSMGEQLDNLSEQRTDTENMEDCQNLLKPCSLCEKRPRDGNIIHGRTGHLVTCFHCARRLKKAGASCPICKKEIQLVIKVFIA
Target sequence (Q00987 whole entry, looked up): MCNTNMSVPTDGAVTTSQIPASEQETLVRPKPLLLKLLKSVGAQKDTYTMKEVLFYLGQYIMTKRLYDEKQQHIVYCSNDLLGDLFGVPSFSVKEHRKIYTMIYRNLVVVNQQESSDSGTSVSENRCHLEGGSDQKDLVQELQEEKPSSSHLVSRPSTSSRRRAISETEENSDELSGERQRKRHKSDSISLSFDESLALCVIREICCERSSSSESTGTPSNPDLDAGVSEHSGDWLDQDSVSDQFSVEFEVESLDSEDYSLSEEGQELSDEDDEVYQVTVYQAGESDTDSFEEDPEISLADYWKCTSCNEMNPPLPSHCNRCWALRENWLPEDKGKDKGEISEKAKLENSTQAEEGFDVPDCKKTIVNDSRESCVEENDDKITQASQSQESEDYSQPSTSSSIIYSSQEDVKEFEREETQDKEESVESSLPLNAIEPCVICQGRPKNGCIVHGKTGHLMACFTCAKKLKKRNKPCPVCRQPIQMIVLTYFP
Beta cell apopt: beta cell apoptosis inhibition | INS-1E cytokine-induced death, ATP luminescence, 48 h; percent of positive-control rescue, neutral wells zero | actives 0.8% (n = 300,000) | protection from apoptosis, % (no concentration beside the values);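 active means Every replicate reaches about 75%, or at least half do and their mean reaches it too, limit read from the data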;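 further: 0% = cytokine-treated negative control wells and 100% = positive control rescue; higher means more ATP so stronger rescue from cytokine killing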
697 NFkB inh: inhibitors of the PMA/ionomycin-induced NF-kB reporter in 697 B cells; 697 B-cell NF-kB luciferase reporter, 16 h; inhibition, % at 4 µM; actives 0.33% (n = 330,000); AID 435022; in the data active means inhibition above about 35%
Gli-Sufu antag: blocks Gli-Sufu signaling in a luciferase reporter. Sufu-KO-LIGHT fibroblasts, Gli luciferase reporter luminescence. inhibition, % at 5 µM. actives 0.74% (n = 340,000). AID 588413;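 active means inhibition above about 55%, limit read from the data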;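 further: 0% = DMSO-treated cells and 100% = wells with medium but no cells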
Gli antag conf: confirmation of Gli-SUFU pathway antagonists; actives 40% (n = 2,500); inhibition, % at 5 µM; shares compounds with Gli-Sufu antag; Sufu-KO-LIGHT cells, Gli luciferase reporter, luminescence;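 active means mean inhibition at 5 µM reaching about 45%, limit read from the data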;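 further: plate controls were DMSO-treated cells for no effect and wells lacking cells for full effect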
SufuKO cytotox: counter-screen for Gli-SUFU antagonists: cytotoxicity; AID 651994; shares compounds with Gli-Sufu antag; actives 32% (n = 2,500); cytotoxicity, % at 5 µM; Sufu-KO-LIGHT cells cytotoxicity, ATP luminescence;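 active means mean cytotoxicity at 5 µM above about 25%, limit read from the data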;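 further: cells exposed to compound overnight for roughly 16 to 18 hours; plate controls were DMSO wells with cells for no effect and medium without cells for full effect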
Wnt3a counter: counter-screen for Gli-SUFU antagonists: Wnt3a reporter inhibition. shares compounds with Gli-Sufu antag. Wnt-LIGHT cells, Wnt3a-driven luciferase reporter, luminescence. inhibition, % at 6.25 µM. actives 20% (n = 2,500). AID 651995;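 active means mean inhibition above about 25%, limit read from the data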
Starred values were filed as active, the others as inactive; nt = no result given. A selection: hits, their analogues and other compounds. The true share with any hit is near 4%.

SMILES	Jurkat NFkB inh	Mdm2-MdmX inh	Beta cell apopt	697 NFkB inh	Gli-Sufu antag	Gli antag conf	SufuKO cytotox	Wnt3a counter
CC(=O)c1ccc(-n2cc(-c3ccc(C(C)(C)C)cc3)[n+]3c2SCCC3)cc1	10	21	50	-39	73*	65*	22	-51
CCOc1ccc(/C=N/NC(=O)CN2CCCCC2)cc1OCC	-13	11	14	-1	5	nt	nt	nt
O=C(NC(Cc1ccccc1)C(=O)O)/C(=C/c1ccc([N+](=O)[O-])cc1)NC(=O)c1ccccc1 (centres undefined)	3	20	-4	7	-5	nt	nt	nt
COc1ccc(CN(CCC(C)C)S(=O)(=O)c2ccccc2Br)cc1	nt	-25	nt	14	-7	nt	nt	nt
CCOC(=O)CN1C(=O)N[C@@H](c2cccc(C(F)(F)F)c2)[C@@H](C(=O)OC)[C@H]1C	-7	-12	3	-19	-4	nt	nt	nt
CC1(C)CC2CC(C)(CN2c2ncnc3ccccc23)C1 (centres undefined)	26	17	53	-43	53	40	4	21
O=C(COc1ccc(Cl)cc1Cl)NC(=S)N1CCCc2ccccc21	-30	3	1	-59	53	14	22	17
Cc1cc(C#N)c(C)c(SCc2[nH]nc3c2C(c2ccccc2)C(C#N)=C(N)O3)n1 (centres undefined)	-5	14	-4	3	58*	25	16	0
CC(C)CCN(C(=O)CCCSc1nc2ccccc2[nH]1)c1c(N)n(Cc2ccccc2)c(=O)[nH]c1=O	2	10	0	-19	-6	nt	nt	nt
CCNC(=S)N(CCN(C)C)Cc1cc2cc(OCC)ccc2[nH]c1=O	9	27	-4	-7	60*	23	12	-8
O=C(Cc1ccc(F)cc1)NCCS(=O)(=O)N1CCN(c2ccccc2)CC1	5	24	7	1	97*	10	8	-56
CC1(C)C([N+](=O)[O-])C(c2ccccc2O)NC(c2ccccc2O)C1[N+](=O)[O-] (centres undefined)	7	18	-7	17	-13	nt	nt	nt
CCNc1nc(OC)nc(N(OC)S(=O)(=O)c2ccc(C)cc2)n1	-8	-1	-5	-22	53	24	5	-22
COc1ccc(CN2CCN(C(=O)CN3C(=O)C4C5C=CC(C5)C4C3=O)CC2)c(OC)c1OC (centres undefined)	6	14	-6	-28	62*	19	21	-3
CSc1cccc2sc(NC(=O)C3=COCCO3)nc12	-24	-22	-3	3	-16	nt	nt	nt
CN(C)CCCNC(=O)c1ccc(Oc2ccccc2)cc1	-26	3	0	-10	6	nt	nt	nt
CCOC(=O)c1c(NC(=O)/C=C/C(=O)O)sc(C)c1-c1ccc(C)c(C)c1	8	39	nt	34	-13	nt	nt	nt
c1ccc2c(c1)OCC(CNCC1COc3ccccc3O1)O2 (centres undefined)	-5	21	-3	7	6	nt	nt	nt
CCOC(=O)C1CCN(c2c(NCCN(CC)c3ccccc3)c(=O)c2=O)CC1	2	-14	-2	8	-2	nt	nt	nt
O=C(c1ccccc1F)N1CCN(c2ccc([N+](=O)[O-])c3ncccc23)CC1	22	18	0	-18	4	nt	nt	nt
Cc1cc([N+](=O)[O-])ccc1NC(=O)CN1CCN(Cc2ccccc2)CC1	-6	22	nt	1	2	nt	nt	nt
CCN(CC)C(=O)CN1C(=O)NC2(CCc3ccccc3C2)C1=O (centres undefined)	11	12	1	2	-6	nt	nt	nt
Cc1c2ccncc2cc2c1[nH]c1ccccc12	nt	nt	nt	nt	16	nt	nt	nt
CCOc1ccc(N(CC(=O)NCCc2ccccc2)C(=O)CCC(=O)Nc2cc(C)ccn2)cc1	12	-1	-6	3	-4	nt	nt	nt
COc1ccc(-c2cc(=O)oc3c(C)c(OC(C)C(C)=O)ccc23)cc1 (centres undefined)	-1	25	6	-15	3	nt	nt	nt
SMILES	Jurkat NFkB inh	Mdm2-MdmX inh	Beta cell apopt	697 NFkB inh	Gli-Sufu antag	Gli antag conf	SufuKO cytotox	Wnt3a counter
CC(C)(C)OC(=O)C[C@H]1C/C=C\C[C@@H](CC(=O)N[C@@H](CO)Cc2ccccc2)C(=O)NCCOC1=O	-5	-3	2	-12	-5	nt	nt	nt
CN(C[C@@H](Cc1cccc2ccccc12)N(C[C@H](Cc1ccccc1)N(CCc1ccccc1)N=O)N=O)N=O	16	18	-1	26	60*	7	10	-12
CN(C)c1ccc(/C=C2\CCC/C(=C\c3ccccc3)C2=O)cc1	nt	nt	1	nt	-3	nt	nt	nt
Cc1ccc(N2CC(C)Cn3c2nc2c3c(=O)n(CC(=O)OCc3ccccc3)c(=O)n2C)cc1C (centres undefined)	-6	19	16	-18	57*	38	17	-37
COC(=O)c1cccc(NC(=O)c2cccc([N+](=O)[O-])c2)c1	-11	13	4	11	-6	nt	nt	nt
COCC(=O)N1CCC(Oc2ccc(C(=O)NCCCn3cccn3)cc2)CC1	-13	-8	1	2	53	21	7	5
CN(C)C1(CNC(=O)c2cccc(S(=O)(=O)Nc3ccc(Br)cc3)c2)CCCCC1	9	21	-1	-3	15	nt	nt	nt
CCc1cc2c(=O)[nH]c(N3CCCC3)nc2s1	-26	-16	-1	-17	-15	nt	nt	nt
CCN(C1CCCCC1)S(=O)(=O)c1ccc(S(=O)(=O)NCc2ccncc2)cc1	35	23	103*	-13	60*	50*	31*	55*
COc1ccc(C(CNC(=O)c2cc(S(=O)(=O)N3CCN(c4ccccc4)CC3)ccc2Cl)N(C)C)cc1 (centres undefined)	17	32	4	-17	68*	21	13	-43
COc1ccccc1NC(=S)N1CCC(NC(=O)c2ccco2)CC1	17	3	1	8	0	nt	nt	nt
O=C(Nc1cc(Sc2ccccn2)cc([N+](=O)[O-])c1)c1ccc([N+](=O)[O-])cc1	12	33	nt	-9	55	24	26*	-51
COc1ccc(CNC(=O)C(=O)NC2CCC(C)CC2)cc1 (centres undefined)	0	11	-5	3	3	nt	nt	nt
C/C(CC(=O)Nc1ccccn1)=N\NC(=O)C(=O)Nc1ccccc1C	9	7	0	14	56*	20	-1	3
Cc1cc(C)c(Cn2cnc(-c3ccc([N+](=O)[O-])cc3)c2)c(C)c1	-6	4	4	-6	55*	30	28*	-44
COc1ccc(O)c(C(=O)c2cnc3c(c2)c(=O)[nH]c(=O)n3C)c1	-5	5	0	16	57*	28	7	33*
CCC(CO)Nc1ncnc2c1cnn2-c1ccc(OC)cc1 (centres undefined)	-91	-25	nt	-124	-108	nt	nt	nt
COc1ccc(-n2cc(-c3ccc(OC(F)F)cc3)[n+]3c2CCCCC3)cc1	5	-32	103*	-16	81*	83*	33*	9
COc1cc(OC)c(NS(=O)(=O)c2ccc(Cl)c(C(=O)OC(C)C(=O)N3CCCC3)c2)cc1Cl (centres undefined)	0	-1	2	-14	51	25	14	-14
